# Results: PMC11006913
# Changes are numbered by the printed parent chain.
# What was measured:
# Assay in all cases: PBM; 200 nM protein, PBS
# Details in all cases: dsDNA, one strand shown
# SIX6 [1] = biological target: T1, SIX6 (Homo sapiens, UniProt O95475 114-200, L167I)
# T1 sequence: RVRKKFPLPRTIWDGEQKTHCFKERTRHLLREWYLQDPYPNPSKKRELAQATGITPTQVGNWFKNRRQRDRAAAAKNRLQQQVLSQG
# SIX6 [2] = biological target: T2, SIX6 (Homo sapiens, UniProt O95475 114-200, L143V)
# T2 sequence: T1 sequence with L30V, I54L
# SIX6 [3] = biological target: T3, SIX6 (Homo sapiens, UniProt O95475 114-200, H141N)
# T3 sequence: T1 sequence with H28N, I54L
# SIX6 [4] = biological target: T4, SIX6 (Homo sapiens, UniProt O95475 114-200, T165P)
# T4 sequence: T1 sequence with T52P, I54L
# SIX6 [5] = biological target: T5, SIX6 (Homo sapiens, UniProt O95475 114-200, L167M)
# T5 sequence: T1 sequence with I54M
# SIX6 [6] = biological target: T6, SIX6 (Homo sapiens, UniProt O95475 114-200, L143M)
# T6 sequence: T1 sequence with L30M, I54L
# SIX6 [7] = biological target: T7, SIX6 (Homo sapiens, UniProt O95475 114-200, L143I)
# T7 sequence: T1 sequence with L30I, I54L
# SIX6 [8] = biological target: T8, SIX6 (Homo sapiens, UniProt O95475 114-200, T165G)
# T8 sequence: T1 sequence with T52G, I54L
# SIX6 [9] = biological target: T9, SIX6 (Homo sapiens, UniProt O95475 114-200, T139Q)
# T9 sequence: T1 sequence with T26Q, I54L
# SIX6 [10] = biological target: T10, SIX6 (Homo sapiens, UniProt O95475 114-200, T165A)
# T10 sequence: T1 sequence with T52A, I54L
# SIX6 [11] = biological target: T11, SIX6 (Homo sapiens, UniProt O95475 114-200, L167V)
# T11 sequence: T1 sequence with I54V
# SIX6 [12] = biological target: T12, SIX6 (Homo sapiens, UniProt O95475 114-200)
# T12 sequence: T1 sequence with I54L
# SIX6 [13] = biological target: T13, SIX6 (Homo sapiens, UniProt O95475 114-200, T165I)
# T13 sequence: T1 sequence with T52I, I54L
# HOXA2 [14] = biological target: HOXA2 (Homo sapiens, UniProt O43364 129-215, R185T)
# HOXA2 [15] = biological target: HOXA2 (Homo sapiens, UniProt O43364 129-215, R185K)
# HOXA2 [16] = biological target: HOXA2 (Homo sapiens, UniProt O43364 129-215, Y150S)
# HOXA2 [17] = biological target: HOXA2 (Homo sapiens, UniProt O43364 129-215)
# Sequence of HOXA2 (Homo sapiens, UniProt O43364 129-215) (O43364 129-215): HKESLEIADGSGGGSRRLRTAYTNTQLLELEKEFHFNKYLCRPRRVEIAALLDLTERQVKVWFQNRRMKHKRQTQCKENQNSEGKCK
# Sequence of HOXA2 (Homo sapiens, UniProt O43364 129-215, Y150S) (O43364 129-215 Y150S): as the sequence (O43364 129-215) above, with Y22S counted along it
# Sequence of HOXA2 (Homo sapiens, UniProt O43364 129-215, R185K) (O43364 129-215 R185K): as the sequence (O43364 129-215) above, with R57K counted along it
# Sequence of HOXA2 (Homo sapiens, UniProt O43364 129-215, R185T) (O43364 129-215 R185T): as the sequence (O43364 129-215) above, with R57T counted along it
Sequence,binding signal (SIX6 [1]),binding signal (SIX6 [2]),binding signal (SIX6 [3]),binding signal (SIX6 [4]),binding signal (SIX6 [5]),binding signal (SIX6 [6]),binding signal (SIX6 [7]),binding signal (SIX6 [8]),binding signal (SIX6 [9]),binding signal (SIX6 [10]),binding signal (SIX6 [11]),binding signal (SIX6 [12]),binding signal (SIX6 [13]),binding signal (HOXA2 [14]),binding signal (HOXA2 [15]),binding signal (HOXA2 [16]),binding signal (HOXA2 [17])
ACGCCGGG,"9.17 upbm affinity estimate (log intensity, higher = more binding, comparable within an allelic series)","8.97 upbm affinity estimate (log intensity, higher = more binding, comparable within an allelic series)","9.1 upbm affinity estimate (log intensity, higher = more binding, comparable within an allelic series)","8.92 upbm affinity estimate (log intensity, higher = more binding, comparable within an allelic series)","9.17 upbm affinity estimate (log intensity, higher = more binding, comparable within an allelic series)","9.18 upbm affinity estimate (log intensity, higher = more binding, comparable within an allelic series)","9.05 upbm affinity estimate (log intensity, higher = more binding, comparable within an allelic series)","9.16 upbm affinity estimate (log intensity, higher = more binding, comparable within an allelic series)","9.21 upbm affinity estimate (log intensity, higher = more binding, comparable within an allelic series)","9.2 upbm affinity estimate (log intensity, higher = more binding, comparable within an allelic series)","9 upbm affinity estimate (log intensity, higher = more binding, comparable within an allelic series)","9.15 upbm affinity estimate (log intensity, higher = more binding, comparable within an allelic series)","9.16 upbm affinity estimate (log intensity, higher = more binding, comparable within an allelic series)",–,–,–,–
CTCCGCCC,"8.91 upbm affinity estimate (log intensity, higher = more binding, comparable within an allelic series)","8.91 upbm affinity estimate (log intensity, higher = more binding, comparable within an allelic series)","8.92 upbm affinity estimate (log intensity, higher = more binding, comparable within an allelic series)","8.95 upbm affinity estimate (log intensity, higher = more binding, comparable within an allelic series)","8.94 upbm affinity estimate (log intensity, higher = more binding, comparable within an allelic series)","8.89 upbm affinity estimate (log intensity, higher = more binding, comparable within an allelic series)","8.86 upbm affinity estimate (log intensity, higher = more binding, comparable within an allelic series)","8.87 upbm affinity estimate (log intensity, higher = more binding, comparable within an allelic series)","8.89 upbm affinity estimate (log intensity, higher = more binding, comparable within an allelic series)","8.96 upbm affinity estimate (log intensity, higher = more binding, comparable within an allelic series)","8.86 upbm affinity estimate (log intensity, higher = more binding, comparable within an allelic series)","8.89 upbm affinity estimate (log intensity, higher = more binding, comparable within an allelic series)","8.95 upbm affinity estimate (log intensity, higher = more binding, comparable within an allelic series)",–,–,–,–
CGGGCCGC,"9.03 upbm affinity estimate (log intensity, higher = more binding, comparable within an allelic series)","8.81 upbm affinity estimate (log intensity, higher = more binding, comparable within an allelic series)","9.05 upbm affinity estimate (log intensity, higher = more binding, comparable within an allelic series)","8.75 upbm affinity estimate (log intensity, higher = more binding, comparable within an allelic series)","8.94 upbm affinity estimate (log intensity, higher = more binding, comparable within an allelic series)","8.95 upbm affinity estimate (log intensity, higher = more binding, comparable within an allelic series)","8.91 upbm affinity estimate (log intensity, higher = more binding, comparable within an allelic series)","8.87 upbm affinity estimate (log intensity, higher = more binding, comparable within an allelic series)","8.94 upbm affinity estimate (log intensity, higher = more binding, comparable within an allelic series)","9.01 upbm affinity estimate (log intensity, higher = more binding, comparable within an allelic series)","8.94 upbm affinity estimate (log intensity, higher = more binding, comparable within an allelic series)","9.02 upbm affinity estimate (log intensity, higher = more binding, comparable within an allelic series)","8.91 upbm affinity estimate (log intensity, higher = more binding, comparable within an allelic series)",–,–,–,–
CTGCGGAC,"8.88 upbm affinity estimate (log intensity, higher = more binding, comparable within an allelic series)","8.75 upbm affinity estimate (log intensity, higher = more binding, comparable within an allelic series)","8.87 upbm affinity estimate (log intensity, higher = more binding, comparable within an allelic series)","8.83 upbm affinity estimate (log intensity, higher = more binding, comparable within an allelic series)","8.84 upbm affinity estimate (log intensity, higher = more binding, comparable within an allelic series)","8.84 upbm affinity estimate (log intensity, higher = more binding, comparable within an allelic series)","8.83 upbm affinity estimate (log intensity, higher = more binding, comparable within an allelic series)","8.91 upbm affinity estimate (log intensity, higher = more binding, comparable within an allelic series)","9.05 upbm affinity estimate (log intensity, higher = more binding, comparable within an allelic series)","8.83 upbm affinity estimate (log intensity, higher = more binding, comparable within an allelic series)","8.84 upbm affinity estimate (log intensity, higher = more binding, comparable within an allelic series)","8.84 upbm affinity estimate (log intensity, higher = more binding, comparable within an allelic series)","8.85 upbm affinity estimate (log intensity, higher = more binding, comparable within an allelic series)",–,–,–,–
CGGGAAGC,"9.04 upbm affinity estimate (log intensity, higher = more binding, comparable within an allelic series)","8.99 upbm affinity estimate (log intensity, higher = more binding, comparable within an allelic series)","9 upbm affinity estimate (log intensity, higher = more binding, comparable within an allelic series)","9.05 upbm affinity estimate (log intensity, higher = more binding, comparable within an allelic series)","9.01 upbm affinity estimate (log intensity, higher = more binding, comparable within an allelic series)","8.96 upbm affinity estimate (log intensity, higher = more binding, comparable within an allelic series)","9.03 upbm affinity estimate (log intensity, higher = more binding, comparable within an allelic series)","9.03 upbm affinity estimate (log intensity, higher = more binding, comparable within an allelic series)","9.07 upbm affinity estimate (log intensity, higher = more binding, comparable within an allelic series)","9.03 upbm affinity estimate (log intensity, higher = more binding, comparable within an allelic series)","9.01 upbm affinity estimate (log intensity, higher = more binding, comparable within an allelic series)","8.93 upbm affinity estimate (log intensity, higher = more binding, comparable within an allelic series)","8.99 upbm affinity estimate (log intensity, higher = more binding, comparable within an allelic series)",–,–,–,–
AGCCGGCT,"9.39 upbm affinity estimate (log intensity, higher = more binding, comparable within an allelic series)","9.1 upbm affinity estimate (log intensity, higher = more binding, comparable within an allelic series)","9.34 upbm affinity estimate (log intensity, higher = more binding, comparable within an allelic series)","8.96 upbm affinity estimate (log intensity, higher = more binding, comparable within an allelic series)","9.33 upbm affinity estimate (log intensity, higher = more binding, comparable within an allelic series)","9.42 upbm affinity estimate (log intensity, higher = more binding, comparable within an allelic series)","9.2 upbm affinity estimate (log intensity, higher = more binding, comparable within an allelic series)","9.33 upbm affinity estimate (log intensity, higher = more binding, comparable within an allelic series)","9.36 upbm affinity estimate (log intensity, higher = more binding, comparable within an allelic series)","9.35 upbm affinity estimate (log intensity, higher = more binding, comparable within an allelic series)","9.33 upbm affinity estimate (log intensity, higher = more binding, comparable within an allelic series)","9.39 upbm affinity estimate (log intensity, higher = more binding, comparable within an allelic series)","9.26 upbm affinity estimate (log intensity, higher = more binding, comparable within an allelic series)","7.56 upbm affinity estimate (log intensity, higher = more binding, comparable within an allelic series)","10.5 upbm affinity estimate (log intensity, higher = more binding, comparable within an allelic series)","10.2 upbm affinity estimate (log intensity, higher = more binding, comparable within an allelic series)","7.61 upbm affinity estimate (log intensity, higher = more binding, comparable within an allelic series)"
